Screens as filed in PubChem.
CHT PAM – human CHT allosteric activation; 310,000 tested, 0.49% active; CHT-expressing cells, membrane potential dye, choline EC20; active compounds read high; LV-AA mutant CHT in HEK293 cells; Q9GZV3; AID 488977; B-score at 10 µM;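 active = initial fluorescence not abnormally high and integrated response B-score, plate-corrected, over 3 SD above library mean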
Target sequence (Q9GZV3 whole entry, looked up): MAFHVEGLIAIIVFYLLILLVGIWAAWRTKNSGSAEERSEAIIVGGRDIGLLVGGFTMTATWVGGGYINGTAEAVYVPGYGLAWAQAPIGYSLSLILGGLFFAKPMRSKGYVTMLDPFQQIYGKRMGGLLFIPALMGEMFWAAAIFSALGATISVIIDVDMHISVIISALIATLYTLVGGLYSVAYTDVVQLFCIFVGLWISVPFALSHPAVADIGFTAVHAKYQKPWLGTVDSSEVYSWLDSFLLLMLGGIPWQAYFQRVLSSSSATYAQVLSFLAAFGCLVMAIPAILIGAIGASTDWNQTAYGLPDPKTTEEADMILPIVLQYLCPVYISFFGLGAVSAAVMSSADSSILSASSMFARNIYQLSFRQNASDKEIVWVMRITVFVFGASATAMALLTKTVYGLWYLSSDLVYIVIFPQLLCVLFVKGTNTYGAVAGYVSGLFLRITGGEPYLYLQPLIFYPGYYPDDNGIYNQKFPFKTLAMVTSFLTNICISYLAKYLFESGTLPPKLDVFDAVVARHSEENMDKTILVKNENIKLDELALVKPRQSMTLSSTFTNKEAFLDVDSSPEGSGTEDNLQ
TMEM16A act – activators or potentiators of mouse TMEM16A chloride channel. Q8BHY3. 340,000 tested, 0.3% active. AID 623877. B-score at 10 µM. HEK293 TMEM16A/YFP-H148Q/I152L, iodide quench fluorescence; active compounds read low;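 active = fluorescence-ratio B-score plate-corrected deviation score at least 3 library SD below zero, with starting fluorescence score within 5 deviations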;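 note: channel opened by trigger with iodide after compound preincubation; score built on the fluorescence ratio of max minus min over baseline; more negative score means more quench and so TMEM16A activation or potentiation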
CHT inh – inhibits the human high affinity choline transporter; B-score at 10 µM; 310,000 tested, 0.86% active; Q9GZV3; AID 488975; CHT-expressing cells, membrane potential dye, choline response; active compounds read low;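 active = B-score over 3 SD under the library average, and starting fluorescence ratio not unusually high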;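 note: choline stimulus applied at its EC90 after an EC20 pre-addition; B-score computed on integrated fluorescence ratio after choline addition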
TMEM16A inh – mouse TMEM16A channel inhibition, primary screen; Q8BHY3; HEK293 TMEM16A/YFP iodide influx fluorescence, ionomycin; normalized B-score (activity score, 25-100; higher = stronger inhibition) at 10 µM; 310,000 tested, 1.2% active;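 active = ratio plate-corrected score three or more library SD toward inhibition, starting fluorescence score within five deviations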;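 note: score derived from kinetic fluorescence span divided by baseline fluorescence per well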
* = called active by the depositor; i = inactive; · = no result given. Shown are actives, neighbours in structure and some others; about 2.3% of the full set was active somewhere.

SMILES	CHT PAM	TMEM16A act	CHT inh	TMEM16A inh
Cc1ccc(S(=O)(=O)N2CCC(=O)N(C(COCc3cccc(C)c3)Cc3ccccc3)CC2)cc1 (configuration not stated)	i	-22*	i	i
CC1(C)Cc2ccccc2-c2nnc(SCC(=O)N3CCN(c4ccccc4)CC3)n21	i	i	i	25*
Nc1scn[n+]1Cc1cccc2cccnc12	i	i	i	i
CCC1(C)Cc2c(C#N)c(N)sc(=S)c2CO1 (configuration not stated)	i	-25*	i	i
CCCCn1c(N)c(N(CCC(C)C)C(=O)CSc2nc3ccccc3n2C)c(=O)[nH]c1=O	·	i	·	·
CC(C)N=c1scc(-c2ccco2)n1/N=C/c1ccc(O)c(O)c1	i	i	i	100*
CCOC(=O)c1c(NC(=O)c2ccc(C)cc2)sc2c1CC(C)(C)OC2	i	i	i	25*
COC(=O)c1ccc(CSc2nc3ccccc3o2)cc1	i	i	i	25*
O=C(Cn1cc(C(F)(F)F)cc(Cl)c1=O)NCc1ccccc1	i	i	i	i
CCN(CC)CC(=O)Nc1cc(N(C)C)nc2ccccc12	i	i	i	i
CCCSc1nnc(N2C(=O)C(O)=C(C(=O)c3ccco3)C2c2ccccc2F)s1 (configuration not stated)	i	-4.8*	i	i
Cc1ccc(S(=O)(=O)c2ccc(Cl)cc2)cc1S(=O)(=O)N1CCOCC1	i	i	i	25*
CN1CCC(NC(=O)NC2CCCCC2)CC1	i	i	i	i
Cc1csc2c(N3CCN(C(=O)Nc4ccccc4)CC3)ncnc12	i	i	i	25*
CCN(CC)S(=O)(=O)c1cccc(NC(=O)Nc2cccc(C(F)(F)F)c2)c1	i	i	i	100*
CN(C)c1ccc(S(=O)(=O)NCC(=O)N2CCN(c3ccccc3)CC2)cc1[N+](=O)[O-]	i	i	i	i
Cc1ccc(COCC(CC(C)C)N2CCN(C(=O)c3cccc(C(F)(F)F)c3)CCC2=O)cc1 (configuration not stated)	i	-17*	i	i
CCOc1ccccc1NC(=O)C(NCC1CCCCC1)c1ccccc1 (configuration not stated)	i	i	i	25*
CN(C)c1ccc(C(=O)c2ccc(N(C)C)c3ccccc23)cc1	10*	i	i	i
NC(=O)C1CCN(C(=O)NC(=O)c2ccccc2)CC1	i	i	i	i
COc1ccc(-c2csc(NC(=O)c3ccccc3NS(=O)(=O)c3ccc(C)cc3)n2)cc1	i	i	i	100*
CC(=O)N1CCN(C(=O)c2cccc(S(=O)(=O)Nc3c(C)n(C)n(-c4ccccc4)c3=O)c2)CC1	·	i	·	·
Cn1cncc1C#Cc1ccc2cc(C(C)(C)O)oc(=O)c2c1	·	-11*	·	·
CN(CC(=O)Nc1nc2ccccc2s1)S(=O)(=O)c1ccc(Br)cc1	i	i	i	25*
CSc1ncccc1C(=O)OCC(=O)Nc1nc(C)c(Cl)cc1Cl	·	i	·	·
SMILES	CHT PAM	TMEM16A act	CHT inh	TMEM16A inh
O=C(Cn1nc(Cc2cccnc2)c2ccccc2c1=O)N1CCN(c2ccccn2)CC1	i	i	i	i
COc1ccc(CN(C)C(=O)CNC(=O)c2ccc3ccccc3c2)c(OC)c1	i	i	i	i
C/C=C(/C)C(=O)OC1CC(C)(C)C[C@H]2C3=CC[C@@H]4[C@@]5(C)CCC(O[C@@H]6O[C@@H](C(=O)O)[C@@H](O)C(O[C@@H]7OC[C@H](O)[C@@H](O)[C@@H]7O[C@@H]7OC(CO)C(O)[C@@H](O)[C@@H]7O)C6O[C@@H]6OC(CO)C(O)C(O)C6O)[C@@](C)(CO)[C@@H]5CC[C@]4(C)[C@]3(C)CC(O)[C@@]12CO (some centres not stated)	·	-37*	·	·
CCOc1ccccc1NC(=O)C(OC(=O)c1ccc(O)cc1)c1ccccc1 (configuration not stated)	i	i	i	25*
O=C(OCC(=O)N1CCC(c2ccccc2)=N1)c1ccc(Cl)s1	·	i	·	·
COCC(C)(C)COS(N)(=O)=O	i	i	i	i
COc1ccc(-c2noc(-c3ccccc3-c3ccccc3)n2)cc1	i	i	i	25*
COc1ccc(N(CC(=O)Nc2cccnc2)S(=O)(=O)c2ccccc2)cc1OC	i	i	i	i
COc1ccc(-c2[nH]ncc2CN2CCC(OCc3ccccc3)CC2)c(F)c1	i	i	i	i
CC/C(=C/c1sc2ccc(C)cc2[n+]1CCO)SC	i	i	i	i
CCCc1[nH]n(-c2ccc([N+](=O)[O-])cc2)c(=O)c1C=NCCN1CCNCC1	6.8*	·	i	i
Cc1cc(C)n2nc(C(=O)Nc3ccc4c(c3)OCCO4)nc2n1	·	i	·	·
COc1ccccc1N1C(=NC(=O)CCc2ccccc2)SC2CS(=O)(=O)CC21 (configuration not stated)	i	i	i	i
COc1ccc(C2(C)C(C#N)C(=O)NC(=O)C2C#N)cc1 (configuration not stated)	·	i	·	·
O=C1c2ccccc2-c2onc3ccc(N4CCCC4)c1c23	·	-8.3*	·	·
Cc1cccc(N2CCN(C(=O)CCn3c(=O)[nH]c4ccsc4c3=O)CC2C)c1 (configuration not stated)	i	i	i	i
CC(C)NC(=O)N(C)C[C@@H]1Oc2ccc(NC(=O)CCN3CCOCC3)cc2CC(=O)N([C@@H](C)CO)C[C@@H]1C	·	i	·	·
CCN1CCN(Cc2nc3c(c(=O)n(C)c(=O)n3C)n2CCc2ccccc2)CC1	·	i	·	·
CCOCCCNC(=O)CS(=O)(=O)Cc1nc(-c2cccc(OC)c2)oc1C	i	i	i	25*
CCN(CC)c1ccc(C(=C2C=CC(=[N+](CC)CC)C=C2)c2ccccc2)cc1	·	-12*	·	·
C=CCN(CC=C)c1ncnc2[nH]ncc12	·	i	·	·
CCOc1cc(CNCCO)cc(Br)c1OCc1ccccc1	i	i	i	i
CSc1ncccc1C(=O)OCC(=O)c1ccccc1Br	i	-23*	i	i
COc1cc(C=C(c2nc3ccccc3s2)c2nc3ccccc3s2)ccc1O	i	-6.7*	i	i
CNS(=O)(=O)c1cccc(C(=O)NNC(=O)c2ccc(COc3ccccc3)cc2)c1	i	i	i	i
COc1ccccc1-n1c(SC(C)C(=O)NCC2CCCO2)nc2cc(Cl)ccc2c1=O (configuration not stated)	i	i	i	i
Cc1cc(C(C)(C)CC(C)(C)C)ccc1OCCOCC[N+](C)(C)Cc1ccccc1	i	i	i	100*
Cc1c(-c2ccc(F)cc2)[n+](=O)c2c(n1[O-])CCCCC2	i	-6.9*	i	i
